# Mtb BioA inh – inhibitors of Mycobacterium tuberculosis BioA enzyme | purified M. tuberculosis BioA enzyme, plate reader | inhibition, % at 9.99 µM | actives 0.096% (n = 360,000) | AID 602481; in the data active means inhibition above about 40%
# TcdB GH inh – TcdB glycohydrolase inhibition | P18177 | TcdB glycohydrolase enzymatic assay, plate reader | inhibition, % at 9.99 µM | actives 0.24% (n = 350,000) | AID 652162; in the data active means inhibition above about 10%
# Y pestis TopoI – blocks Yersinia pestis topoisomerase I activity. Y. pestis Topo-I cleavage product accumulation, plate reader. activity, % at 10 µM. actives 0.064% (n = 360,000). AID 504884; in the data active means activity above about 50%, passing the limit was not always enough
# BH1578 lux ind – quorum light induction in luxS cqsA deficient V. cholerae. actives 0.16% (n = 350,000). activation, % at 18.7 µM. V. cholerae BH1578 lux reporter, luminescence, 6 h. AID 588436; in the data active means activation mostly above about 9.7%, no sharp cut-off
# VHR inh abs – inhibitors of human VHR1 phosphatase (DUSP3); P51452; recombinant VHR phosphatase, pNPP absorbance; inhibition, % at 13.3 µM; actives 0.52% (n = 290,000); in the data active means inhibition above about 50%
# Target sequence (P51452 whole entry, looked up): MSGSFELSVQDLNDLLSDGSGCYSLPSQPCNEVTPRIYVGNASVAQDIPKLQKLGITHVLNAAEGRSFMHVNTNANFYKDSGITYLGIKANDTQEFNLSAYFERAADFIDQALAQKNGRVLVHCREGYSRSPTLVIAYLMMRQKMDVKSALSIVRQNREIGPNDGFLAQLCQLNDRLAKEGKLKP
# PfHsp40 rescue – compounds rescuing yeast from Plasmodium falciparum HSP40 toxicity; S. cerevisiae expressing PfHsp40, growth rescue, ATP luminescence; growth rescue, % at 12.5 µM; actives 0.68% (n = 340,000); AID 504582; in the data active means growth rescue above about 28%, passing the limit was not always enough;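 further: yeast W303a lacking pdr1 and pdr3 grown in galactose medium; growth measured after three days at 30 °C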
# Numbers stand for hits; i = inactive; nt = not tested or not shown. Rows were chosen to be rich in hits. Some 1.2% of all compounds tested hit in one or more screens of this group.
SMILES,Mtb BioA inh,TcdB GH inh,Y pestis TopoI,BH1578 lux ind,VHR inh abs,PfHsp40 rescue
CCCN(CCC)CCCNC(=O)c1ccc(CS(=O)(=O)c2c(Cl)cccc2Cl)o1,i,i,i,i,55,i
Cc1ccc(S(=O)(=O)Nc2ccc3c(c2)CC(=O)N([C@@H](C)CO)C[C@@H](C)[C@H](CN(C)Cc2ccncc2)O3)cc1,i,i,nt,nt,nt,nt
O=c1oc2ccccc2c2oc3cc(O)c(O)cc3c12,nt,i,i,i,i,i
CCc1ccc(S(=O)(=O)/N=C2\C=CC(=O)c3ccccc32)cc1,nt,nt,nt,nt,i,nt
COc1ccc(-c2csc3ncnc(N4CCN(CCO)CC4)c23)cc1,nt,i,i,i,56.9,i
COc1ccc(NC(=O)C2(C)Cc3c(-c4ccc5c(c4)OCO5)ccnc3O2)cc1 (stereo not drawn),i,i,i,i,nt,nt
CS(=O)(=O)c1ccc2nc(NC(=O)c3ccc(Cn4cc(Br)cn4)o3)sc2c1,i,i,i,i,i,i
COc1ccc(C(=O)NNS(=O)(=O)c2ccc(OC)cc2)cc1,i,i,i,i,58,i
COCCNC(=O)C(=O)Nc1ccc(Cl)cc1C,nt,i,i,i,i,i
Clc1ccc(CN2CCSCC2)cc1Cl,i,i,i,i,i,i
COc1ccc(OCC(=O)NC2CCCCCCC2)cc1,i,i,i,i,56,i
Cc1cccc(C(=O)NC(=S)NNC(=O)c2ccc(Cl)cc2)c1,nt,nt,i,i,i,75
CN(CCc1cnn(C)c1)Cc1cn(C)nc1-c1ccc2c(c1)OCCO2,nt,i,i,i,52,i
Cc1cc(NC(=O)c2cc(-c3ccc4c(c3)OCO4)on2)n(-c2ccccc2)n1,i,nt,i,i,i,i
Cn1c2ccccc2c2nnc(SCc3nnc(-c4ccccc4)o3)nc21,nt,nt,nt,nt,i,nt
CC(C(=O)NC1C(=O)N2C(C(=O)O)=C(CSc3nnnn3C)CSC12)n1cc(Br)cn1 (stereo not drawn),nt,i,i,i,i,i
COCC(=O)N1CC[C@H]2[C@@H]1c1cc(-c3ccc(OC)cc3)ccc1N(C)[C@H]2CO,i,14,nt,nt,nt,nt
CS(=O)(=O)N(CC(=O)Nc1ccc(S(=O)(=O)N2CCOCC2)cc1)c1ccccc1Br,i,32,i,i,i,i
O=S(=O)(c1ccc(SCCOc2ccccc2)nc1)N1CCCC1,i,i,i,i,nt,i
Cc1noc(NS(=O)(=O)c2ccc(NC(=O)c3cccc(S(=O)(=O)N(C)c4ccccc4)c3)cc2)c1C,i,i,i,i,nt,i
O=C(NC(NCc1cccnc1)C(Cl)(Cl)Cl)c1cccc2ccccc12 (stereo not drawn),i,nt,i,i,54,i
Cc1cc(Cl)ccc1OC(C)C(=O)Nc1ccccc1N1CCOCC1 (stereo not drawn),i,nt,63.2,i,i,i
Cc1ccc(C(=O)Nc2ccc(N3CCCCC3)cc2)cc1,i,11,i,i,nt,i
O=[N+]([O-])c1cc(Cl)cc(/C=N\Nc2ccccn2)c1O,i,nt,i,25,i,i
COc1ccc(NC2CCCN(C(=O)CN3CCOC3=O)C2)cc1OC (stereo not drawn),i,11.5,i,i,i,i
SMILES,Mtb BioA inh,TcdB GH inh,Y pestis TopoI,BH1578 lux ind,VHR inh abs,PfHsp40 rescue
O=C(CN1C(=O)CC(c2ccccc2)=Nc2ccccc21)NCc1ccccc1,i,nt,i,i,i,119
COCCNC(=S)N/N=C(\C)CCc1ccc2c(c1)OCO2,i,i,i,i,i,35
CCN(CC)S(=O)(=O)c1cccc(C(=O)Nc2ccc3c(c2)OCO3)c1,nt,i,i,i,i,i
COc1cccc(CC(=O)NC2CCCN(Cc3ccccc3F)C2)c1 (stereo not drawn),i,i,i,i,i,i
CCCCCCC(Cl)(Cn1ccnc1)c1ccccc1 (stereo not drawn),nt,i,i,i,nt,255
CCCNC(=O)CC(NS(=O)(=O)c1ccc(Cl)cc1)c1ccco1 (stereo not drawn),i,nt,i,i,i,124
CC(C)(C)OC(=O)N1CCC(c2c(C(=O)N3CCN(C(=O)c4ccco4)CC3)cnn2-c2cccc(Cl)c2)CC1,i,i,i,i,58,i
Cc1ccc(-n2nnnc2SC(C)C(N)=O)c(C)c1 (stereo not drawn),i,nt,i,16.7,i,i
O=C(Cc1ccccn1)NCC[C@@H]1CC[C@H](NC(=O)Nc2ccccc2)[C@H](CO)O1,i,i,nt,nt,nt,nt
O=C1/C(=C/C=C/c2ccco2)SC(=S)N1c1ccc(O)cc1,nt,i,i,i,i,i
CCOc1cccc2sc(N(CCCN(C)C)C(=O)c3ccc(C(=O)c4ccccc4)cc3)nc12,i,i,i,i,i,i
O=C(Cc1cccs1)Nc1ccc(Cl)cc1,i,nt,i,i,i,i
CSc1ccc(C(=O)C2CCCN(C)C2)cc1 (stereo not drawn),nt,i,i,i,53,i
COc1cccc(C2CC(c3cccs3)=NN2C(=O)CSC2=NN3CCCC(=O)N=C3S2)c1OC (stereo not drawn),i,i,i,i,53.3,i
N/C(Cc1ccc([N+](=O)[O-])cc1)=N\OC(=O)c1ccco1,nt,i,i,i,i,i
O=C(O)c1cc(NCc2c(F)cccc2Cl)ccc1N1CCOCC1,i,nt,i,i,i,104.8
COc1ccc(/C=N/Nc2ccc([N+](=O)[O-])cc2)cc1Cn1cc([N+](=O)[O-])cn1,i,nt,i,i,i,i
C[C@@H]1CN([C@H](C)CO)C(=O)c2cccc(NC(=O)Nc3cccc4ccccc34)c2O[C@@H]1CN(C)Cc1ccncc1,i,i,nt,nt,nt,nt
O=C(O)CCn1cc(-c2ccc(Cl)cc2)nc1-c1ccncc1,i,i,i,i,nt,i
O=C(OCn1nnc2ccccc2c1=O)c1cc2ccccc2o1,i,13,i,i,i,i
O=C1C2C3C=CC(C3)C2C(=O)N1c1n[nH]c(-c2cccnc2)n1 (stereo not drawn),nt,i,i,i,i,i
CCn1c(SCC(=O)Nc2ccc(C(C)=O)cc2)nc2nc3c(cc2c1=O)CCCC3,i,nt,i,i,i,i
CC(Oc1ccc2c(-c3ccccc3)cc(=O)oc2c1)C(=O)N1CCOCC1 (stereo not drawn),i,i,i,i,nt,i
OCCN(CC(O)Cn1ccc2ccccc21)CC(O)Cn1ccc2ccccc21 (stereo not drawn),nt,nt,i,i,51,i
CC1(C)C2CCC(C2)C1(C)NC(=O)CNCc1cccs1 (stereo not drawn),nt,i,i,i,51,i
SMILES,Mtb BioA inh,TcdB GH inh,Y pestis TopoI,BH1578 lux ind,VHR inh abs,PfHsp40 rescue
CCC1CCCCN1S(=O)(=O)c1ccc(C(=O)Nc2nnc(-c3cccs3)o2)cc1 (stereo not drawn),i,nt,i,i,i,59.6
CC(C)n1cnc2c(oc3ccccc32)c1=O,i,i,i,i,i,i
COc1cc(OC)c(C2Nc3cccc4cccc(c34)N2)c(OC)c1,i,i,i,i,53,i
O=Nc1c2cc3ccccc3[nH]c-2c2ccccc12,nt,i,i,i,nt,54
COc1ccc(CN2CCCC(C(=O)Nc3cccc(-n4cccn4)c3)C2)cc1 (stereo not drawn),i,i,i,i,i,i
CC1=NCCc2c1[nH]c1cc(O)ccc21,i,42,i,i,nt,i

# Source: PubChem
